Results as given in PubChem BioAssay (NCI).
The panel holds about 83,000 compounds, 20% with a hit somewhere; the sample as a whole holds those more often.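 Cell lines were cultured in 96-well plates, exposed to a single compound concentration, and assessed for percent growth 48 hours later.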 Unmarked numbers belong to inactive results. Active and inactive are the calls of the source. The calls were made as follows: active = growth percent below 10; inactive = the rest.

Columns and labels:
Experiment in all cases: NCI-60 one-dose screen, 48 h (100 = growth as untreated, 0 = no growth, -100 = all killed)
Settings in all cases: 10 µM
[1] = tested on: RPMI-8226 leukemia
[2] = tested on: OVCAR-8 ovarian
[3] = tested on: OVCAR-5 ovarian
[4] = tested on: OVCAR-4 ovarian
[5] = tested on: SK-OV-3 ovarian
[6] = tested on: IGROV1 ovarian
[7] = tested on: OVCAR-3 ovarian
[8] = tested on: HS 578T breast
[9] = tested on: NCI/ADR-RES ovarian
[10] = tested on: T-47D breast
[11] = tested on: BT-549 breast
[12] = tested on: MDA-MB-435 melanoma
[13] = tested on: SW-620 colon
[14] = tested on: MCF7 breast
[15] = tested on: HCT-116 colon
[16] = tested on: HCC-2998 colon
[17] = tested on: KM12 colon
[18] = tested on: MDA-MB-468 breast
[19] = tested on: SR leukemia

Row | SMILES | growth [1] | growth [2] | growth [3] | growth [4] | growth [5] | growth [6] | growth [7] | growth [8] | growth [9] | growth [10] | growth [11] | growth [12] | growth [13] | growth [14] | growth [15] | growth [16] | growth [17] | growth [18] | growth [19]
1 | O=C1CCC(N2Cc3c(C#CCCCNC(=O)c4ccc(NC(=O)[C@@H]5NC6(CCCCC6)[C@@]6(C(=O)Nc7cc(Cl)ccc76)[C@H]5c5cccc(Cl)c5F)cc4)cccc3C2=O)C(=O)N1 (stereo partly drawn) | 43.7% | 69% | 76.6% | 56.5% | 74.2% | 11.7% | 72.3% | 46.2% | 85.7% | 38.4% | 32.5% | 61.6% | 84.7% | 5.5% (active) | 12.6% | 58.6% | 49.2% | 39.3% | –
2 | O=c1[nH][nH]c(Nc2ccccc2)c1N=Nc1ccc(F)cc1 | 112% | 101% | 112% | 80.5% | 94.5% | 80.3% | 103% | 65.2% | 100% | 36.4% | 65.3% | 99.4% | 109% | 13.9% | 87% | 92.6% | 55.3% | 27.8% | –
3 | CN(C)c1ccc(/C=C/C(=O)c2ccc(NC(=O)CN3C(=O)NC(C)(c4ccccc4)C3=O)cc2)cc1 (stereo not drawn) | – | 67.1% | – | 55.4% | 117% | – | 61.7% | 78% | 86.6% | 22.1% | 49.6% | 34% | 74.5% | 11.8% | 26.4% | 38.5% | 23.7% | 7.04% (active) | 42.7%
4 | Brc1ccc(/C=N/Nc2ncnc3sc4c(c23)CCN(Cc2ccccc2)C4)cc1 | 48.5% | 3.8% (active) | 99.9% | 43.7% | 107% | 94.6% | 33% | 48.3% | 68.8% | 91.6% | 102% | 73.5% | 35% | 42.8% | 33.3% | 91.4% | 50.2% | -7.6% (active) | –
5 | CC1(c2ccccc2)NC(=O)N(CC(=O)Nc2ccc(C(=O)/C=C/c3ccc(Br)cc3)cc2)C1=O (stereo not drawn) | – | 41.3% | 76% | 43.3% | 94.3% | 61.6% | 27.4% | 53.4% | 79.8% | 14.3% | 25.4% | -44% (active) | 32.7% | -42.6% (active) | -69.7% (active) | 10.5% | -27.8% (active) | -8.76% (active) | 15.5%
6 | Cc1ccc([N+](=O)[O-])c(C(=O)Nc2ccc(-c3ccc4c(c3)NC(=O)/C4=C\c3ccc[nH]3)cc2)c1 | 31.4% | 25.6% | 55% | 34.3% | 109% | 53.9% | 41.3% | 67.2% | 38% | -15.7% (active) | 97.5% | 32% | -51.2% (active) | -47.7% (active) | 55.9% | 47.6% | -10.9% (active) | -28.9% (active) | –
7 | N#Cc1c(-c2ccc(F)cc2)nc(SCc2ccc(F)cc2)nc1N1CCOCC1 | 92.7% | 54.8% | 83.1% | 60.5% | 39.6% | 90.9% | 75.2% | 25.7% | 63.5% | 73.2% | 64.3% | 93.5% | 85.5% | 63.7% | 66% | 87.4% | 87.2% | – | –
8 | CC(=O)c1ccc(NC(=O)NCn2c(=O)[nH]c3ccccc3c2=O)cc1 | 87.8% | 101% | 107% | 107% | 94.9% | 104% | 131% | 97.3% | 107% | 83% | 159% | 99.6% | 101% | 83% | 110% | 112% | 103% | 92% | –
9 | CSc1nc(-c2cccc(C)c2)c2cc(-c3ccccc3)n(C)c2n1 | – | 25.2% | 49.6% | 31.5% | 69% | 34.3% | -32.4% (active) | 9.16% (active) | -19.6% (active) | 1.02% (active) | -5.93% (active) | -39.3% (active) | – | 5.57% (active) | 13.5% | 39.4% | 6.5% (active) | -29.2% (active) | 11.7%
10 | CN1CCCN(Cc2ccc(C(=O)Nc3cccc(Nc4ccc5cc(O)ccc5n4)c3)cc2C(F)(F)F)CC1 | -20.5% (active) | 101% | 131% | 77.2% | 116% | 88.6% | 76.9% | 61.9% | 90.7% | 88.7% | 98% | 37.9% | -25.8% (active) | -22.8% (active) | 3.55% (active) | -15.1% (active) | 25.8% | 5.76% (active) | –
11 | C=C(C)[C@@H]1CC[C@]2(COP(=O)(OCC)OCC)CC[C@]3(C)[C@H](CC[C@@H]4[C@@](C)(CCCN)[C@H](C(=C)C)CC[C@]43C)[C@@H]12 | -34.4% (active) | 26% | 43.2% | 23.2% | 46.2% | 40.4% | 24.2% | 31.3% | 18.9% | 19% | -8.75% (active) | 14.3% | 12.4% | 6.11% (active) | -31.4% (active) | 10.7% | 16.8% | – | –
12 | CN(C)c1cccc2c(S(=O)(=O)Nc3cccc(-c4csc(NC(=O)CCCCCN5CCN(c6cc7c(cc6F)C(=O)N(C6CCC(=O)NC6=O)C7=O)CC5)n4)c3)cccc12 (stereo not drawn) | 50.7% | 94.6% | 105% | 66.6% | 86.9% | 96.3% | 99.8% | 70.4% | 98.4% | 74.7% | 85.6% | 95.2% | 98.6% | 73.5% | 68.3% | 111% | 104% | 59.7% | –
13 | C#CCNC(=O)[C@]12CCC(C)(C)C[C@H]1C1=CC[C@@H]3[C@@](C)(CCC#N)[C@H](C(=C)C)CC[C@@]3(C)[C@]1(C)CC2 | 22.2% | 64.2% | 77.4% | 68.2% | 62.6% | 71.9% | 91.8% | 79.4% | 62.5% | 28% | 75.6% | 72.2% | 74.1% | 34% | 27.2% | 75.4% | 54.8% | 34.7% | –
14 | O=c1[nH]c2ccccc2cc1CSc1ccc(Nc2nccc(-c3ccc4ccccc4c3)n2)cc1 | 67.5% | -28% (active) | 62.9% | -13.6% (active) | 116% | 73.9% | 13.1% | 60.6% | 24.4% | 86.8% | 48.6% | 69.8% | 32.9% | 19% | 26.2% | 63.5% | 50.2% | -3.76% (active) | –
15 | O=C(N/N=C/c1ccc(B(O)O)o1)c1[nH]c2ccc(Br)cc2c1-c1ccccc1 | 28.2% | 14.1% | 43.5% | 56.1% | 25.5% | 51.8% | 14% | 0.269% (active) | -34.6% (active) | 36.4% | 41% | -53.2% (active) | 26.2% | 13.8% | 7.23% (active) | 8.58% (active) | 15.4% | -3.94% (active) | –
16 | O=C(Nc1ccc(Cl)c(C(F)(F)F)c1)c1cncc(C#Cc2cnc3ccc(N4CCOCC4)nn23)c1 | – | 3.66% (active) | 19.4% | 13.6% | 10.7% | -14.1% (active) | 13.6% | -25.3% (active) | -5.95% (active) | 1.27% (active) | -14.9% (active) | 19.3% | 19.4% | -13.3% (active) | -26.7% (active) | -13.3% (active) | -21.5% (active) | -30.8% (active) | 2.44% (active)
